In PubChem BioAssay (Tox21):
Results filed as inconclusive are left out. Calls of active or inactive are those of the source. The call rests on the fitted dose curve; in most records, active means well fitted activation curve with a large enough effect in the signal ratio in the repeat runs (not every such curve was filed as active); inconclusive means weak or mixed curves, or effect the other way; inactive means flat fitted curve, though single readings scatter; the % refers to the signal ratio.

Test: qHTS assay to identify small molecule agonists of the endoplasmic reticulum stress response signaling pathway (AID 1159516)
Settings: ESRE-bla HeLa, ER stress beta-lactamase reporter, 5 h; series mostly up to 61 µM
Description: National Center for Advancing Translational Sciences [NCATS]
NIH Chemical Genomics Center [NCGC]
U.S. Environmental Protection Agency [EPA]
National Institutes of Environmental Health Sciences [NIEHS]
National Toxicology Program [NTP]
U.S. Food and Drug Administration [FDA]
Endoplasmic Reticulum (ER) plays an important role in cellular signaling, protein folding/maturation, stress response, lipid biosynthesis, calcium storage and release etc. Under stress conditions, proteins in ER misfold or unfold, and leading to the expression of ER stress responsive genes. ER stress has been associated with a variety of pathophysiological conditions such as cancer, inflammation, neurodegenerative diseases, diabetes, ischemic heart disease etc. To identify the compounds that induce ER stress response, an ER stress reporter cell line, CellSensor ESRE-bla HeLa (Life Technologies, Carlsbad, CA) containing a beta-lactamase reporter gene under control of the Endoplasmic reticulum Stress Response Element (ESRE) was used to screen Tox21 10K compound library.
Tox21 Assay Protocol Summary:
ESRE-bla HeLa cells were dispensed at 1,500 cells/6 uL of assay medium per well into black wall/clear-bottom 1536-well plates using a Multidrop Combi (ThermoFisher Scientific, Waltham, MA) dispenser. After the assay plates were incubated at 37 C and 5% CO2 for an overnight, 23 nL of compounds dissolved in DMSO, positive controls or DMSO only was transferred to the assay plate by a Pintool station (Kalypsys, San Diego, CA). The assay plates were incubated at 37 C and 5% CO2 for 5 hr. One uL of LiveBLAzer B/G FRET substrate (Life Technologies) was added using a Flying Reagent Dispenser (Aurora Discovery, San Diego, CA) and the plates were incubated at room temperature for 2 hr. Fluorescence intensity (405 nm excitation, 460 nm and 530 nm emissions) was measured using an Envision plate reader (PerkinElmer, Shelton, CT).

| SMILES | outcome |
| --- | --- |
| Brc1ccc(Oc2ccccc2)cc1 | inactive |
| NNC(=O)c1cccnc1 | inactive |
| CN1[C@@H]2CC[C@H]1CC(OC(=O)c1cc(Cl)cc(Cl)c1)C2 (stereo not given in full) | inactive |
| O=C(NC(=O)c1c(F)cccc1F)Nc1ccc(OC(F)(F)C(F)OC(F)(F)F)c(Cl)c1 (stereo not given) | inactive |
| C[C@@H]1CC[C@H]2[C@@H](C)C(=O)O[C@@H]3O[C@@]4(C)CC[C@@H]1[C@]32OO4 | inactive |
| C=CCCl | inactive |
| O=C(Nc1ccccc1)Nc1ccnc(Cl)c1 | inactive |
| N#C/C(N)=C(/N)C#N | inactive |
| CC(C)O.CC(C)O.OCCN(CCO)CCO.OCCN(CCO)CCO.[Ti] | inactive |
| COP(=S)(Oc1cc(Cl)c(Br)cc1Cl)c1ccccc1 (stereo not given) | inactive |
| CC1(C)CCC(Cc2ccc(Cl)cc2)C1(O)Cn1cncn1 (stereo not given) | inactive |
| COC(=O)C(C)N(C(=O)Cc1ccccc1)c1c(C)cccc1C (stereo not given) | inactive |
| Cc1c(F)c(F)c(COC(=O)C2C(/C=C(\Cl)C(F)(F)F)C2(C)C)c(F)c1F (stereo not given) | inactive |
| O=C1C(Cl)C(CCl)CN1c1cccc(C(F)(F)F)c1 (stereo not given) | inactive |
| NC(=O)C(Cl)(Cl)Cl | inactive |
| Sc1ccccc1Cl | inactive |
| CCOP(=S)(Oc1ccc([N+](=O)[O-])cc1)c1ccccc1 (stereo not given) | inactive |
| CC(=O)[C@H]1CC[C@H]2[C@@H]3CC[C@H]4C[C@](C)(O)CC[C@]4(C)[C@H]3CC[C@]12C | inactive |
| Nc1nc(=S)[nH][nH]1 | inactive |
| O=C(CBr)c1ccccc1 | inactive |

| SMILES | outcome |
| --- | --- |
| ClP(Cl)(Cl)(Cl)Cl | inactive |
| Clc1ccc(C(OCCN2CCCCC2)c2ccccc2)cc1 (stereo not given) | inactive |
| O=C(CBr)OCc1ccccc1 | inactive |
| CCOP(=O)(OCC)SCCSCC | inactive |
| Cc1ccc(N)cc1C | inactive |
| N#Cc1ccc(Cl)cc1 | inactive |
| O=C(OC1CCCCC1)c1ccccc1C(=O)OC1CCCCC1 | inactive |
| CC(c1ccc(O)cc1)(c1ccc(O)cc1)c1ccc(O)cc1 | inactive |
| Cc1ccc2ccccc2c1 | inactive |
| C=C(C#N)CCC#N | inactive |
| Cc1ccc(-c2c(Cl)nc(C#N)n2S(=O)(=O)N(C)C)cc1 | inactive |
| C=CC(C)=O | inactive |
| O=C(Nc1ccccc1)Nc1cnns1 | inactive |
| Cc1ccccc1C(=O)Nc1cccc(OC(C)C)c1 | inactive |
| COc1cc(Cl)c(OC)cc1Cl | inactive |
| CCOP(=S)(OCC)SCSCC | inactive |
| Cn1sc(Cl)cc1=O | inactive |
| CCCCC(CC)COP(=O)(Oc1ccccc1)Oc1ccccc1 (stereo not given) | inactive |
| COP(=S)(OC)Oc1ccc([N+](=O)[O-])cc1Cl | inactive |
| CCOC(=O)CBr | inactive |
